In PubChem BioAssay:
Results filed as inconclusive are left out. The source made the active and inactive calls.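 Rule for the calls, unless noted: active = normalized viability below 100% at a tested concentration; inactive = the rest.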

Key:
[1] = viability loss in pontine glioma line – cell-based, SU-DIPG-XVII, MIPE5.0, CellTiter-Glo, qHTS, dose response (AID 1347060; cut-off not given, nearly all actives have AC50 up to about 26 µM;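 for AC50: cells exposed to compound for 48 hours before viability readout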); settings: CellTiter-Glo ATP luminescence
[2] = viability loss in pontine glioma line – cell-based, SU-DIPG-XIII, MIPE4.0, CellTiter-Glo, qHTS, dose response (AID 1347061; cut-off not given, nearly all actives have AC50 up to about 37 µM;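 note: cells exposed to compound for 48 hours before readout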); settings: CellTiter-Glo ATP luminescence
[3] = viability loss in pontine glioma line – cell-based, SU-DIPG-XXV, MIPE5.0, CellTiter-Glo, qHTS, dose response (AID 1347065; cut-off not given, nearly all actives have AC50 up to about 26 µM;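 note: cells exposed to compound for 48 hours before ATP readout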); settings: CellTiter-Glo ATP luminescence
[4] = growth inhibition of DIPG cells – cell-based, MIPE4.0 library, CellTiter-Glo luminescence, qHTS (AID 1347066; cut-off not given, nearly all actives have AC50 up to about 30 µM;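 note: cells exposed to compound for 48 hours before readout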); settings: SU-DIPG-VI viability, CellTiter-Glo ATP luminescence
[5] = viability loss in pontine glioma line – cell-based, SU-DIPG-XIII, MIPE5.0, CellTiter-Glo, qHTS, dose response (AID 1347064; cut-off not given, nearly all actives have AC50 up to about 23 µM;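 for AC50: cells exposed to compound for 48 hours before the viability read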); settings: CellTiter-Glo ATP luminescence
[6] = JHH-DIPG-1 glioma cell viability, MIPE5.0 library, CellTiter-Glo luminescence, qHTS (AID 1347067; cut-off not given, nearly all actives have AC50 up to about 26 µM;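 note: cells exposed to compound for 48 hours before readout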); settings: JHH-DIPG-1 glioma viability, CellTiter-Glo ATP luminescence
[7] = growth inhibition of DIPG cells – cell-based, MIPE5.0 library, qHTS (AID 1347068; cut-off not given, nearly all actives have IC50 up to about 30 µM); settings: SU-DIPG-XXV viability
[8] = viability loss in pontine glioma line – cell-based, SU-DIPG-IV, MIPE4.0, CellTiter-Glo, qHTS, dose response (AID 1347063; cut-off not given, nearly all actives have AC50 up to about 30 µM;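 note: compound exposure lasted 48 hours before the viability readout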); settings: CellTiter-Glo ATP luminescence
[9] = viability loss with induced miR-34 in A549 – imaging, A549 dox-inducible miR-34, nuclei and caspase counts, primary screen (AID 1347080;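 active = compounds whose cell count with miR-34 switched on is under 0.7 times the count with it off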); settings: A549 miR-34 inducible, Hoechst nuclei count, 48 h
[10] = MELAS cybrid and Rieske KO viability enhancers – cell-based, MELAS cybrids, Rieske KO mouse fibroblasts, CellTiter-Glo, primary screen (AID 1508586;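 active = mean z-score across replicates of 1.96 or higher in either the MELAS or the Rieske mutant cell line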;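 note: z relative to plate mean and SD of compound and empty wells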); settings: low glucose
[11] = compounds altering HSF1 focus formation in cells – imaging, Selleck Cancer Library (AID 1347162; in the data active = plate-normalised HSF1 focus index below about 0.46); settings: human cells, HSF1 nuclear foci imaging, at 10 µM; SSMD: measured here: HSF1 foci SSMD mean; cell count: measured here: cell number; plate-normalised HSF1 focus index: stronger effect = lower value
[12] = drug combination growth inhibition, ovarian cancer – cell-based, oncology-focused library, rucaparib conditional, profiling panel (AID 1508598); settings: patient-derived ovarian cancer cells, CellTiter-Glo viability, 144 h, stronger effect = lower value
[13] = stronger effect = lower value, cell number ratio, induced over uninduced
[14] = measured here: relative caspase fold change +Dox/-Dox
[15] = measured here: total cells with miR-34 induction, stronger effect = lower value
[16] = measured here: total cells without miR-34 induction
[17] = MELAS cybrid survival, CellTiter-Glo 48 h, stronger effect = higher value
[18] = Rieske KO mouse fibroblast survival, CellTiter-Glo 72 h

Cc1cc(C(=O)N2CCN(c3cccc(Cl)c3)CC2)n(-c2ccccc2)n1
active: AC50 [1] 7.42 µM | AC50 [3] 9.34 µM
inactive: outcome [2] | outcome [4]

O=C(Nc1ccc(Oc2ccnc3[nH]ccc23)c(F)c1)c1cccn(-c2ccc(F)cc2)c1=O
inactive: outcome [1] | outcome [2] | outcome [5] | outcome [3] | outcome [4] | outcome [6] | outcome [7]

CC1(C)CCC(CN2CCN(c3ccc(C(=O)NS(=O)(=O)c4ccc(NCC5CCOCC5)c([N+](=O)[O-])c4)c(Oc4cnc5[nH]ccc5c4)c3)CC2)=C(c2ccc(Cl)cc2)C1
inactive: outcome [2] | outcome [7] | fold change [9, 13] 1.1 | z-score [10, 17] -0.355
active: AC50 [1] 18.6 µM | AC50 [8] 10.5 µM | AC50 [3] 0.417 µM | AC50 [4] 7.43 µM | AC50 [6] 13.2 µM
5370: cell count [9, 15]
4860: cell count [9, 16]
0.349: fold change [9, 14]
0.0474: z-score [10, 18]

CCC(=O)N1CCN(c2ccc(-n3c(=O)ccc4cnc5ccc(-c6cnc7ccccc7c6)cc5c43)cc2C(F)(F)F)CC1
7220: cell count [11]
inactive: plate-normalised HSF1 focus index [11] 1.1
active: AC50 [1] 0.0456 µM | AC50 [2] 1.32 µM | AC50 [8] 0.0662 µM | AC50 [5] 0.162 µM | AC50 [3] 0.0811 µM
1.96: SSMD [11]

O=C(O)Cn1nnc(-c2cc(N3CCC(Oc4cc(F)ccc4Br)CC3)no2)n1
inactive: outcome [1] | outcome [2] | outcome [8] | outcome [5] | outcome [4] | outcome [6] | outcome [7] | fold change [9, 13] 0.885 | z-score [10, 17] -0.382
6300: cell count [9, 15]
0.826: fold change [9, 14]
0.855: z-score [10, 18]
7120: cell count [9, 16]

CC(C)(C)c1cc(NC(=O)Nc2ccc(-c3cn4c(n3)sc3cc(OCCN5CCOCC5)ccc34)cc2)no1
0.734: SSMD [11]
0.781: fold change [9, 14]
inactive: outcome [2] | outcome [7] | fold change [9, 13] 1 | plate-normalised HSF1 focus index [11] 1.05 | viability ([12]; at 0.000305 µM, OCI-C5x cells, with rucaparib 10 µM, 100% = cells with rucaparib alone) 105% | viability ([12]; at 0.000305 µM, OCI-C5x cells, without rucaparib) 104% | viability ([12]; at 0.00122 µM, OCI-C5x cells, with rucaparib 10 µM, 100% = cells with rucaparib alone) 112% | viability ([12]; at 0.00488 µM, OCI-C5x cells, with rucaparib 10 µM, 100% = cells with rucaparib alone) 105% | viability ([12]; at 0.0195 µM, OCI-C5x cells, with rucaparib 10 µM, 100% = cells with rucaparib alone) 107% | viability ([12]; at 0.0195 µM, OCI-C5x cells, without rucaparib) 101% | viability ([12]; at 0.0195 µM, OCI-P5x cells, with rucaparib 20 µM, 100% = cells with rucaparib alone) 103% | viability ([12]; at 0.0781 µM, OCI-C5x cells, with rucaparib 10 µM, 100% = cells with rucaparib alone) 111% | viability ([12]; at 0.0781 µM, OCI-C5x cells, without rucaparib) 112% | viability ([12]; at 0.313 µM, OCI-C5x cells, with rucaparib 10 µM, 100% = cells with rucaparib alone) 115% | viability ([12]; at 0.313 µM, OCI-C5x cells, without rucaparib) 108% | viability ([12]; at 1.25 µM, OCI-C5x cells, with rucaparib 10 µM, 100% = cells with rucaparib alone) 108% | viability ([12]; at 1.25 µM, OCI-C5x cells, without rucaparib) 128% | viability ([12]; at 5 µM, OCI-C5x cells, with rucaparib 10 µM, 100% = cells with rucaparib alone) 100% | viability ([12]; at 5 µM, OCI-C5x cells, without rucaparib) 107%
active: AC50 [1] 23.5 µM | AC50 [5] 14.8 µM | AC50 [3] 16.6 µM | AC50 [6] 20.9 µM | z-score [10, 17] 4.33 | viability ([12]; at 0.000305 µM, OCI-P5x cells, with rucaparib 20 µM, 100% = cells with rucaparib alone) 87.1% | viability ([12]; at 0.000305 µM, OCI-P5x cells, without rucaparib) 82.2% | viability ([12]; at 0.00122 µM, OCI-C5x cells, without rucaparib) 95% | viability ([12]; at 0.00122 µM, OCI-P5x cells, with rucaparib 20 µM, 100% = cells with rucaparib alone) 93.1% | viability ([12]; at 0.00122 µM, OCI-P5x cells, without rucaparib) 87% | viability ([12]; at 0.00488 µM, OCI-C5x cells, without rucaparib) 88.6% | viability ([12]; at 0.00488 µM, OCI-P5x cells, with rucaparib 20 µM, 100% = cells with rucaparib alone) 91.7% | viability ([12]; at 0.00488 µM, OCI-P5x cells, without rucaparib) 93.5% | viability ([12]; at 0.0195 µM, OCI-P5x cells, without rucaparib) 93.7% | viability ([12]; at 0.0781 µM, OCI-P5x cells, with rucaparib 20 µM, 100% = cells with rucaparib alone) 86.7% | viability ([12]; at 0.0781 µM, OCI-P5x cells, without rucaparib) 90.6% | viability ([12]; at 0.313 µM, OCI-P5x cells, with rucaparib 20 µM, 100% = cells with rucaparib alone) 82.2% | viability ([12]; at 0.313 µM, OCI-P5x cells, without rucaparib) 99% | viability ([12]; at 1.25 µM, OCI-P5x cells, with rucaparib 20 µM, 100% = cells with rucaparib alone) 83.4% | viability ([12]; at 1.25 µM, OCI-P5x cells, without rucaparib) 87.4% | viability ([12]; at 5 µM, OCI-P5x cells, with rucaparib 20 µM, 100% = cells with rucaparib alone) 31.2% | viability ([12]; at 5 µM, OCI-P5x cells, without rucaparib) 70.6%
6510: cell count [9, 16]
-2.86: z-score [10, 18]
7630: cell count [11]
6520: cell count [9, 15]

C[C@@H](NC(=O)c1ncnc(N)c1Cl)c1ncc(C(=O)Nc2cc(C(F)(F)F)c(Cl)cn2)s1
active: AC50 [1] 16.6 µM | AC50 [2] 18.7 µM | AC50 [5] 14.8 µM | AC50 [6] 5.9 µM
inactive: outcome [4] | outcome [7]

Cc1ccc(S(=O)(=O)Nc2cc(Cl)ccc2C(=O)Nc2nc(-c3ccccc3)cs2)cc1
active: AC50 [1] 7.42 µM | AC50 [2] 10.5 µM | AC50 [8] 16.6 µM | AC50 [3] 8.33 µM | AC50 [4] 5.26 µM | AC50 [6] 1.05 µM
